Screening results as filed in PubChem BioAssay.
The list is not random: actives were taken first. Their share in the collection is about 5.7%.
DAX1 inh-1: DAX1 (NR0B1) inhibitors on StAR promoter, primary screen, cell-based, luminescence, SF-1 (NR5A1), full-length DAX-1; HEK293T StAR-luciferase reporter, SF-1/DAX-1 repression relief; inhibition, % at 6.8 µM; hit rate 1.1% among 370,000;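 active = inhibition above the mean over all tested compounds plus 3 SD, cut at about 3.6% in these data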;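 also: 0% = DAX-1 cells with DMSO and 100% = cells lacking DAX-1 with DMSO; higher inhibition means more luminescence from relief of DAX-1 repression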
hgDAF12 agonist: H. glycines DAF-12 receptor agonists, primary screen, cell-based, luminescence, HEK293, GAL4 fusion, UAS-luciferase. Nuclear hormone receptor DAF-12 (Heterodera glycines), GAL4 fusion. HEK293 GAL4-hgDAF12 UAS-luciferase reporter, agonist luminescence; normalized to butyrate control. activation, % at 6.8 µM. hit rate 1.8% among 370,000. AID 687014, 2013;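 active = activation above a cutoff set at the mean of all screened compounds plus 3 SD, cut at about 10% in these data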;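 also: 0% = DMSO wells and 100% = sodium butyrate wells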
AHR activator: AHR activators, primary screen, cell-based, luminescence, luciferase reporter, human | Aryl hydrocarbon receptor (Homo sapiens), P35869 | hit rate 2.5% among 320,000 | AHR-responsive luciferase reporter cells | activation, % at 5 µM; in the data active = activation above about 47%;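 also: 0% = vehicle wells and 100% = reference agonist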
hcDAF-12 act: H. contortus DAF-12 nuclear receptor activators, primary screen, cell-based, luminescence, HEK293, lit1-tk-luc reporter. HEK293 hcDAF-12 lit1-tk-luc reporter; 0% DMSO, 100% Δ7-dafachronic acid. activation, % at 6.8 µM. hit rate 1.4% among 370,000. AID 652067, 2013;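 active = activation above the mean of all tested compounds plus 3 SD, cut at about 5.5% in these data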;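 also: 100% = response to 3 µM Δ7-dafachronic acid high control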
DAX1 inh-2: DAX1 (NR0B1) inhibitors, primary screen, cell-based, HEK293, Gal4-DAX1, luciferase luminescence; Nuclear receptor subfamily 0 group B member 1 (Homo sapiens), P51843; AID 504766, 2011; HEK293 Gal4-DAX1 luciferase reporter; hit rate 0.99% among 340,000; inhibition, % at 6.75 µM;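 active = inhibition above the mean over all tested compounds plus 3 SD, cut at about 4.2% in these data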;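 also: 0% = DAX1-transfected cells with DMSO and 100% = empty-vector control cells with DMSO; inhibition shows as a rise in luminescence from relieved DAX1 repression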
Target sequence (P51843 207-470 limits assumed): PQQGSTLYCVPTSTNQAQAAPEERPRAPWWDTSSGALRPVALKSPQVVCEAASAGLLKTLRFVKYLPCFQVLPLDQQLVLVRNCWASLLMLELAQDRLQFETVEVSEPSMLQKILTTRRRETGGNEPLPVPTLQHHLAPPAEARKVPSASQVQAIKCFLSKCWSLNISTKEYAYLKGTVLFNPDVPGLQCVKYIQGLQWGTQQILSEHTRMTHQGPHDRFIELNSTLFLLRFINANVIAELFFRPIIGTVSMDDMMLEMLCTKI
ssDAF12 agonist: S. stercoralis DAF-12 nuclear receptor activators, primary screen, cell-based, luminescence, HEK293, GRIP1 co-expression, lit1-tk-luc. Nuclear hormone receptor DAF-12 (Strongyloides stercoralis). HEK293 ssDAF-12/GRIP1 lit1-tk-luc reporter; % of 3 µM dafachronic acid response. activation, % at 6.8 µM. hit rate 1% among 370,000. AID 652126, 2013;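 active = activation above the mean over all tested compounds plus 3 SD, cut at about 0.9% in these data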;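 also: 0% = DMSO-only wells and 100% = 3 µM delta7-dafachronic acid wells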
* = called active by the depositor; · = no result shown.

SMILES	DAX1 inh-1	hgDAF12 agonist	AHR activator	hcDAF-12 act	DAX1 inh-2	ssDAF12 agonist
COc1ccc(CCNC(=O)c2ccccc2)cc1	0	2	-2	-1	0	-1
Cc1ccc(C(=O)NNC2=Nc3cccc4cccc2c34)cc1	0	2	79*	1	0	-1
O=C(NCCCN1CCCC1=O)c1cn(-c2ccccc2)nc1-c1ccccc1	-1	1	-1	0	0	-1
CC(C)(C)C(=O)/C=c1\[nH]c(=O)/c(=C\c2ccc(F)cc2)s1	-1	-2	32	-1	-1	-2
O=C(N/N=C/c1ccco1)c1cccc(NC(=O)c2cccc(Cl)c2)c1	0	1	55*	-2	-1	-1
CC(C)(C)OC(=O)C[C@H]1C/C=C\C[C@@H](CC(=O)NCCO)C(=O)N[C@H](C(C)(C)C)COC1=O	1	-2	-1	0	0	-1
CCc1nnc(N/N=C/c2ccccc2Cl)n1N	-2	-8	53*	-2	-1	-2
CCC(=O)N(Cc1ccco1)c1nc(C(=O)Nc2ccc(Cl)cc2)c(C)s1	0	4	74*	3	-2	-1
COc1ccc(Cl)cc1NC(=O)COC(=O)CCCC1=NS(=O)(=O)c2ccccc2N1	1	0	1	-1	1	-1
C=CCc1ccccc1OCCn1ccnc1	1	0	12	1	-1	-1
Cc1cc(O)c(C2=Nc3ccccc3SC(c3ccc(Cl)cc3)C2)c(=O)o1 (configuration not stated)	0	6	9	6.1*	2	0
Fc1cc2[nH]c(=S)[nH]c2c(Br)c1N1CCSCC1	0	3	4	0	1	-1
Cc1[nH]nc2c1C(c1ccc3c(c1)OCO3)N(Cc1ccccc1)C2=O (configuration not stated)	-1	0	·	0	·	-1
O=C(NCc1ccco1)c1cnc2sccn2c1=O	0	-1	-2	0	1	-1
COc1cc2c(c(OC)c1OC)-c1ccc(SC)c(=O)cc1C(NC(=O)c1ccccc1)CC2 (configuration not stated)	3.7*	-1	·	-2	-1	0
Cc1cc(C(=O)Nc2cccc(C(=O)O)c2)oc1C	3	10*	-8	5	-4	0
O=C(c1ccc(N2CCOCC2)cc1)c1cccs1	3.8*	12*	4	6	3	0
Cc1ccc(S(=O)(=O)NN/C(=N/S(=O)(=O)c2ccccc2)c2ccccc2)cc1	0	0	-1	-2	0	-1
O=C1C(=O)N(Cc2ccccc2)C(=O)N1CCOc1ccccc1	0	1	·	-2	·	-1
COc1ccc(N2C(=O)[C@H]3[C@@H](C2=O)C2c4ccccc4C=NN2[C@H]3C(=O)C(C)(C)C)cc1 (some centres not stated)	0	0	-1	-1	5.6*	-2
CC(=O)c1c[nH]c(C(=O)NC2CCCCCC2)c1	1	1	-4	2	-1	-1
CCOC(=O)c1c(C)[nH]c(C(=O)OCc2ccc(C)cc2)c1C	4.2*	4	49*	1	0	0
CCc1ccc2c(c1)NC(=O)C2(C)Cc1ccc(C(F)(F)F)nc1 (configuration not stated)	0	-2	·	-1	·	-1
CCc1ccc(CN(C)C(=O)CCc2nnc(COc3ccccc3)o2)cc1	0	10	1	0	1	-1
CN(C)S(=O)(=O)N1CCCC(C(=O)c2ccc(-c3ccccc3)cc2)C1 (configuration not stated)	0	-1	1	0	4.3*	-2
SMILES	DAX1 inh-1	hgDAF12 agonist	AHR activator	hcDAF-12 act	DAX1 inh-2	ssDAF12 agonist
CC1(C(=O)NS(=O)(=O)c2ccccc2C(F)(F)F)CCN1C(=O)c1cccc(F)c1 (configuration not stated)	0	2	·	-2	·	-1
CC(=O)Nc1ncc(N=Nc2cccc(C(F)(F)F)c2)s1	0	1	3	-1	-1	0
CC(C)=C[C@H]1C[C@H](C)[C@H]2CC[C@H](C)c3c(O[C@@H]4O[C@@H](C)[C@@H](O)[C@@H](O)[C@@H]4O)c(O)c(C)c1c32	0	1	·	0	·	0
COc1ccc(CCN(C)C(=O)CCc2nnc(-c3ccccc3)o2)cc1OC	1	11*	15	4	2	0
COc1ccc(NC(=O)c2ccccn2)cc1OC	1	12*	3	2	4.4*	0
Cc1ccn(C(C)CC(=O)N2CCc3ccccc32)n1 (configuration not stated)	1	3	16	6.2*	0	0
CCOc1ccc(N(CC(=O)Nc2nccs2)S(=O)(=O)c2c(C)[nH]c(=O)[nH]c2=O)cc1	1	0	1	1	0	-1
CNS(=O)(=O)c1ccc(NC(=S)Nc2ccc3c(c2)OCO3)cc1	0	11*	12	2	0	-1
CCOc1ccc(Nc2cc(C)nc3c(C)cccc23)cc1	0	-2	36	-2	4.9*	-2
CCc1ccccc1NNC(=O)c1cc(C)on1	0	1	1	0	1	-1
CC(C)c1ccc(NC(=O)C2CSC3(C)CCC(=O)N23)cc1 (configuration not stated)	-1	2	-2	0	0	-1
COc1ccc(C(=O)N/N=C/c2cc3ccccc3[nH]c2=S)cc1	-1	0	57*	0	-2	-1
CSc1ncc(Cl)c(C(=O)NCc2ccc3c(c2)OCO3)n1	0	0	74*	-1	-1	-1
COc1ccccc1C(=O)COC(=O)c1cc(=O)[nH]c2ccccc12	1	2	7	1	0	0
CCN=C1NC(CCc2ccccc2)C(C(=O)OC)=C(C)N1Cc1ccccc1C(F)(F)F (configuration not stated)	-1	-1	·	-1	·	-1
O=C(CSc1nnc(Cc2cc(=O)[nH]c(=O)[nH]2)n1-c1ccc(Cl)cc1)N1CCc2ccccc21	·	·	7	·	·	·
COc1ccc(-n2c(SCC(N)=O)nnc2-c2ccco2)cc1	1	5	-1	4	4.5*	1
Cc1cccc(-c2nc(NCCCN(C)C)c3ccccc3n2)c1	0	0	23	1	0	1.1*
CC(C)(CO)CNC(=O)CCc1nnc(-c2ccc(-c3ccccc3)cc2)o1	-1	-8	-10	-4	-1	-3
COc1ccc(C(=O)Nc2ccc(CN3CCS(=O)(=O)CC3)cc2)cc1	1	-1	-2	0	4.4*	-2
